GLP1R cytotox: cytotoxicity in counter-screen for GLP-1R inverse agonists; HEK293 cAMP-luciferase reporter cells, luminescence, 24 h; Potency, µM (series often up to 38.3 µM), most hits filed as inhibitors; hit rate 0.13% among 410,000;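 also: loss of luciferase light is scored as toxicity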
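Luminescence readout: signal drop marks cytotoxicity. Plated cells grew 12 h at 37 °C, 5% CO2, received 23 nL compound for 24 h, then got luciferase reagent, read after 12 min at RT.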
PTHR1 ag: PTHR1 (human) receptor agonism; Q03431; hit rate 0.075% among 410,000; Potency, µM (top dose mostly 115 µM), most hits filed as activators; AID 743266; HEK293 GP2 PTHR1 cells, GloSensor cAMP luminescence, 1 h; also: nearly all actives have a fitted effect of over 55% in size
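HEK-293-derived GP2 cells expressing PTHR1 and a GloSensor cAMP reporter, 3,000/well, plated overnight, given luciferin plus IBMX (each 0.5 mM as added) for 1 h at 37 °C, then compound for 1 h at 37 °C. Luminescence was read after 15 min at room temperature.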
GLP-1R agonist: agonists of human GLP-1 receptor; HEK293 GLP-1R CRE-luciferase, luminescence, 4-6 h; cells express a hypersensitive GLP-1R form; Potency, µM (highest dose often 45.6 µM), actives largely listed as activators; hit rate 0.007% among 380,000
Target sequence (P43220 whole entry, looked up): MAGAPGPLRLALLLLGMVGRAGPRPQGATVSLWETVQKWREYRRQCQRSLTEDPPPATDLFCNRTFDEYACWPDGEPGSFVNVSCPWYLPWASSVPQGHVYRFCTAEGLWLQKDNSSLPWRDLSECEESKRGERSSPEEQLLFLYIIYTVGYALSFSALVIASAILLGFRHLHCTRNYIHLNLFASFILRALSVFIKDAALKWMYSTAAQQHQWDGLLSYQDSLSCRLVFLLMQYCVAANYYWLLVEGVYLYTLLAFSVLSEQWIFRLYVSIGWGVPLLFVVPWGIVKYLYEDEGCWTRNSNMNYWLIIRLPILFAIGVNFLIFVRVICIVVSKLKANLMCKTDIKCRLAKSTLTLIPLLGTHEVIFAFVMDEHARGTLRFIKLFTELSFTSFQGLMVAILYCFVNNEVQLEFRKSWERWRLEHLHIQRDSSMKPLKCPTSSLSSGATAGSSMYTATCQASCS
GLP1R inv ag: acts as inverse agonist at human GLP-1 receptor; P43220; HEK293 GLP-1R CRE-luciferase, luminescence, 24 h; GLP-1R form is constitutively active; Potency, µM (doses to about 38.3 µM), actives largely listed as inhibitors; hit rate 1.6% among 410,000; AID 624417; also: nearly all actives have a fitted effect of over 55% in size
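Readout was luciferase luminescence, measured 12 min after detection reagent at room temperature. Beforehand, GLP-1R reporter HEK293 cells had sat 12 h, then received compounds for 24 hr at 37 deg C.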
Hits are given with their value; - = inactive; ? = inconclusive; . = no result shown. An excerpt weighted towards active compounds, which were near 1.7% of everything screened. Calls follow the shape of the dose curve; as a rule, active = well fitted curve in the direction sought with a large enough effect; inconclusive = small, poorly fitted or top-dose-only effect, or another doubt; inactive = no such curve, though single readings can be large; an effect the other way counts as inactive or inconclusive.

SMILES | GLP1R cytotox | PTHR1 ag | GLP-1R agonist | GLP1R inv ag
Cc1c(C2=CCN(S(=O)(=O)c3ccc(CC(C)C)cc3)CC2)c2ccccc2n1CC(=O)N1CCCC1 | - | 44.7µM | . | -
CCn1c(=O)c2sccc2n2c(CCC(=O)Nc3ccc(F)cc3)nnc12 | - | - | - | -
N#C/C(=N/Nc1ccc([N+](=O)[O-])cc1)C(=N)N1CCCCC1 | 11µM | - | - | ?
COc1ccc(NC(=O)c2c(C)oc3ccc(O)c(CN4CCCCCC4)c23)cc1Cl | - | - | . | ?
CC(C)(C)c1cc(C(=O)Nc2ccc(F)cc2)n(Cc2ccc(F)cc2)n1 | ? | - | - | 2.8µM
CCOC(=O)C1=C(CNCCc2ccc(Cl)cc2)NC(=O)NC1c1ccc2c(c1)OCO2 (stereo unspecified) | - | - | - | 6.3µM
Cc1cc(NC(=S)N(Cc2ccc(Cl)cc2)Cc2ccc(C(=O)O)cc2)ccc1Cl | - | - | - | 8.9µM
CCN1CCC[C@@H]1CNC(=O)c1cc(S(=O)(=O)CC)ccc1OC | . | . | - | .
Cc1ccn2c(CC(C)(C)C)c(-c3ccc(F)cc3)nc2c1 | - | - | - | 7.1µM
O=C(CNC(=O)c1ccc(Cl)cc1)OCc1cc(=O)n2ccsc2n1 | - | - | . | -
CCc1nc2cccnc2n1-c1ccc(CC(=O)Nc2cccc(C)c2C)cc1 | - | - | . | -
CN1CCN(NC(=O)COc2cccc(C(F)(F)F)c2)CC1 | - | - | - | -
COc1cc(/C=N/NS(=O)(=O)c2ccc(C)cc2)ccc1OCc1cccc(C(=O)O)c1 | - | - | - | 3.16µM
C=CC(COCc1ccccc1)N([C@@H](Cc1ccccc1)C(=O)OC)S(=O)(=O)c1ccccc1Br (stereo partly specified) | - | - | - | 3.5µM
CCCc1sc(N/N=C/c2ccccn2)nc1-c1ccc(F)cc1 | ? | - | - | ?
O=C(NCc1ccccc1)c1onc(CSc2ccccc2)c1C(=O)NCc1ccccc1 | - | - | - | ?
CCOC(=O)c1cccc(NC(=O)c2ccc3nc(Cc4ccccc4)oc3c2)c1 | - | - | . | ?
N=C(N)c1ccc(OCCCOc2ccc(C(=N)N)cc2Br)c(Br)c1 | . | . | - | .
C[C@H](NC(=O)c1nc[nH]c1C(=O)NCc1ccccc1)C(=O)OC(C)(C)C | - | - | - | -
O=c1c2ccccc2c(C=NCCc2ccccc2)c(O)n1Cc1ccccc1 | - | - | - | 5µM
CCC1C/C(=C\c2cccnc2)C(=O)/C(=C/c2cccnc2)C1 (stereo unspecified) | ? | - | - | 3.5µM
COc1ccc(OCC(=O)Nc2cc(-c3ccccc3F)nn2-c2ccccc2)cc1 | - | - | . | -
CCCCC(=O)Nc1cc(C)c(O)c(-c2nc3ncccc3o2)c1 | - | - | . | -
Cc1ccc(O)c(-c2cc(-c3cccc(Br)c3)n[nH]2)c1 | - | - | - | 10µM
Cc1ccc(-c2nnc(-c3ccccc3)c(N3CCOCC3)n2)cc1 | - | - | - | -
SMILES | GLP1R cytotox | PTHR1 ag | GLP-1R agonist | GLP1R inv ag
CCN(CC)CCCNC(=O)CCC(=O)Nc1ccc2nc(N3CCCCC3)cc(C)c2c1 | - | - | - | ?
COc1cccc(-c2cn3c(n2)sc2cc(C(=O)NCCCc4ccccc4)ccc23)c1 | - | - | . | ?
O=C(Cn1ncc2ccsc2c1=O)N1CCN(c2ccccc2)CC1 | - | - | - | -
CCCN(Cc1ccccc1)C(=S)Nc1ccc(SC(F)F)cc1 | ? | - | - | 10µM
CNC(=S)N1N=C(c2ccc(OC)cc2)CC1c1ccccc1Cl (stereo unspecified) | - | - | - | 10µM
Cc1cc2nc(C)n(CCCNC(=O)Nc3ccc(F)cc3)c2cc1C | - | - | - | 10µM
CCN(CC)S(=O)(=O)c1ccc2c(c1)N(CC(=O)NCCCN1CCN(c3cc(Cl)ccc3C)CC1)C(=O)CO2 | ? | - | - | 11.2µM
COc1ccc2cc3cc(C(=O)N4CC(C)CC(C)C4)oc3nc2c1 (stereo unspecified) | - | - | - | ?
CCC1CCCCN1S(=O)(=O)c1cc(C(=O)Nc2ccc(C)c(F)c2)ccc1F (stereo unspecified) | - | - | . | 10µM
CSc1ccc(/C=C(/NC(=O)c2ccco2)C(=O)N2CCCCCC2)cc1 | - | - | - | ?
CN1CCN(c2ccc(Cl)cc2NC(=O)c2ccc(=O)n(C)n2)CC1 | - | - | - | 10µM
CCCCC(=O)NC(c1ccccc1Cl)c1ccc2cccnc2c1O (stereo unspecified) | ? | - | - | ?

Screening data as filed in PubChem BioAssay.
